# System: RARb homodimer (NR concentration 270 nM)
# Experiment: PBM binding z-score (relative to random genomic background probes); higher = stronger binding; sequences stand for … in GC…GCGATTGACAGCGTAGAATGAAGG
# Outline: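 Scanned fluorescence from custom Agilent 4×180K protein-binding microarrays was regression-normalized. Binding z-scores use random background probes as reference. Ligand-free nuclear receptor dimers were incubated on the arrays for 1 h and detected with antibodies against each partner (one per run).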
row,Sequence,PBM binding z-score
1,CTCGAAAGGTCGTGCTCAGGTGAGTATCCCAAAC,2.88
2,CCTATTAGTTGACCATAAGCGCAACCGAAGCTCG,0.669
3,TCGATTAGTTGATTAGGGCAACCGAAACAGCGGA,0.521
4,TCTTGTAGATCAAGCAAGTTAAGAAAGCCTGAGT,-0.703
5,TCGAGTAGGTTAGTCAGGGCATTCAGCCAACATA,0.896
6,CGTCCAAGGTCAATGCTAAGTCAGTGAAAGCATT,3.83
7,ATCTCTAGGTAAGACTCAGTTCATTGAAGAACGC,0.892
8,CTACCAAGGTGAACAAGGTCGTTGACTACTATTC,2.28
9,ATCTCTAGGTAAACTTCAGTGAAAGATCGATAGA,0.191
10,ACTAGTTGGTCTGCTGAGGTCACACACAATTCGG,3.79
11,AATACAGGGACACTAGGCCAGAGTAGGTACGAAT,0.487
12,CCTCGGAGGACAGAATGTCAGAGCTGTCCGCTTT,-0.0927
13,CAAATTAGGTCACAGAGGTCAAAGTCCGTGCGTA,5.59
14,CTCGAAAGGTCGGTTGAGCTGAGTATACGGATAA,1.27
15,TCTATTAGCTGAAGGGCAACCGACGAGTCCGTTT,0.986
16,TCGAGTAGGTTACTCGGGGCATTCAGCCAACATA,0.524
17,CCTGCTCGGTCATGGTCAGCTAATCTACAGTATG,1.93
18,AGTCAAAGTTCAGGCCGAGGTAACGTAAAGCACG,3.34
19,GATACAGCGTCAGCTAGAGGCCAGAGTATGGAAA,-0.524
20,ATATGTAGGTTACATCCGGGTCATTCCGGCTATG,2.71

row,Sequence,PBM binding z-score
1,TCATATAGGTAACGGTGAAAGTCGAACGATATGA,-0.17
2,CCTACTCGGCCATCAGGTCATTGATATCAACGTT,3.21
3,AGAACGAGGGCAATGAGTTGGTAGCACGGGTGGC,0.799
4,TCATATAGGAAAAAGGTGAAAGTCGGTGTGGTAA,1.66
5,GCCGCTAGGTCAGGTTGGTCAGCTAACGGGTACG,2.77
6,CAAACTAGGTCACAGAGCTCAAAGTCCGTGCGTA,3.35
7,TTTATTAGTTGAAGGGCAACCGACGAGTCCGTTT,1.42
8,CCTACTGGTCCATTCAGAGGTCATTGATCATATG,4.13
9,TCATATAGGTAAAGAGGTGAAAGTCCGTAAGTTA,1.56
10,ATCTCTAGGTAAAGTTCAGTGCAAGATCGATAGA,2.68
11,TTACCAAGGTGAAGGGCGTTGATCCCTCTGTAGA,0.953
12,CTCGAAAGGTCGGTTGAGGTGAGTATCCGGATAA,2.38
13,GGAACGAGGGCATTCGAGTAGATAGCATGGCGAT,0.0849
14,ACTTACCGGTCAACGAGGTTATAGCACGCGTATA,2.92
15,ACTAGTTGGTCAGATGAGGTCACACACAATTCGG,4.39
16,AAAGACAGGTGAGTGAAGGTAACTCAGCTGGACG,0.159
17,AGTCAAAGTTCATCTAGGTGACGTAAGATATGCT,3.92
18,CCTGCTAGGTCATGGTCAGCTAATCTACAGTATG,3.24
19,ATATGTAGGTTATTGGGTCATTCAGTTTGCGCAT,3.06
20,TCTTGTAGATCAACAGGAGCTTAAGAAAGATCGA,-1.46

# — the supplement of paper PMC6555819
